Consider 40 compounds from PubChem BioAssay (NCATS).

Records with an inconclusive call do not appear. Entries that show only a call come without a potency. The source made the active and inactive calls. The call rests on the fitted dose curve; in most records, active means well fitted cell-killing curve with a large enough effect; inconclusive means small, poorly fitted or top-dose-only effect; inactive means flat fitted curve, though single readings scatter.
Potency means the concentration at half of the fitted maximal effect.

A short description of this assay: Cell Viability - LYMP2-024 (AID 988). Further: nearly all actives have a fitted effect of over 60% in size. Particulars: LYMP2-024 lymphoblastoid cell viability; series mostly up to 92.2 µM. The source says: NIH Chemical Genomics Center [NCGC]
NIH Molecular Libraries Screening Centers Network [MLSCN]
National Institutes of Environmental Health Sciences [NIEHS]
National Toxicology Program [NTP]
We have developed a 1536-well cell-based assay for quantitative high throughput screening (qHTS) against a number of cell lines to determine in vitro cytotoxicity of small molecules. This particular assay uses a human lymphoblastoid cell line (LYMP2-024) purchased from Coriell Institute for Medical Research.
NCGC Assay Protocol Summary:
The CellTiter-Glo luminescent cell viability assay (Promega) is a homogeneous method to measure the number of viable cells in culture. The end point readout of this assay is based on quantitation of intracellular ATP, an indicator of metabolic activity, using the luciferase reaction. Luciferase catalyzes the oxidation of beetle Luciferin to oxyluciferin and light in the presence of ATP. The luminescent signal is proportional to amount of ATP present.
Using the CellTiter-Glo luminescent cell viability assay, the amount of cellular ATP was measured in the lymphoblastoid cell line with complete culture medium following compound treatment for 24 hours. The assay was performed in opaque white Kalypsys 1536-well plates. In the screen, tetraoctylammonium bromide was used as positive control. Library compounds were measured for their ability to cause acute toxicity in the cell line, as reflected by a decrease in intracellular ATP levels, in a concentration-dependent manner. […] AC50 values were determined from concentration-response data modeled with the standard Hill equation.
qHTS protocol for CellTiter Glo lymphoblastoid cellular assay
[Step] [Parameter] [Value] [Description]
1. Reagent; 5 uL; 2500 lymphoblastoid cells/well
2. Time; 5 hr; 37 C incubation
4. Controls; 23 nL; Tetraoctylammonium bromide 6.4pM to 92 uM
5. Time; 24 hr; 37 C incubation
6. Reagent; 5 uL; CellTiter Glo reagent
7. Time; 30 min; Room Temperature
8. Detection; Luminescence; Viewlux plate reader
Keywords: cell viability, cytotoxicity, lymphoblastoid cell line, luminescence, NTPHTS, NTPHTS_NCGC, NIEHS, DSSTox, MLSMR, MLSCN, NIH Roadmap, qHTS, NCGC
In the case of `O=[N+]([O-])c1ccc(Cl)cc1Cl`, the Potency result was “inactive”. Next, `COC(=O)CS`: “inactive”; `Cc1ccccc1C=O`: “inactive”; `CN(C)c1cccc(O)c1`: “inactive”. Under `O=C(O)c1ccccc1Cl` stands “inactive”; under `Cc1ccc(C)c([N+](=O)[O-])c1`, “inactive”. Under `Nc1nc(-c2ccccc2)cs1` stands “inactive”; under `C/C(C=O)=C/c1ccccc1`, “inactive”; under `O=C(O)c1ccc(Cl)cc1Cl`, “inactive”. On to `N#Cc1ccccc1`, for which the Potency entry is “inactive”. Next, `Cc1ccc(C)c(O)c1`: “inactive”; `CCCOCC(C)OCC(C)O` (stereo not given): “inactive”. Under `N#CCc1ccccc1[N+](=O)[O-]` stands “inactive”; under `CC(=O)c1cc(C)oc1C`, “inactive”. Under `CCCCCCCCCCCCC1CO1` (stereo not given) stands “inactive”.

On to `BrC/C=C/CBr`, for which the Potency entry is “inactive”. Under `CCOc1cccc(N)c1` stands “inactive”; under `CCN(CC)c1cccc(O)c1`, “inactive”; under `Fc1ccccc1`, “inactive”. Under `CCNc1ccccc1` stands “inactive”; under `COc1ccc(N)c(OC)c1`, “inactive”; under `C1CCCC1`, “inactive”. In the case of `O=[N+]([O-])c1cccc(Cl)c1`, the Potency result is “inactive”.

In the case of `O=Cc1cccc(Br)c1`, the Potency entry was “inactive”.

With `Cc1ccco1`, the Potency result was “inactive”. As to `C[C@@H]1CC2(OC[C@]3(C)O[C@H]23)O[C@H]2C[C@@]3(C)[C@@H]4CC[C@H]5C(C)(C)C(O[C@@H]6OC[C@@H](O)[C@H](O)[C@H]6O)CC[C@@]56C[C@@]46CC[C@]3(C)[C@@H]12` (stereo not given in full), the Potency result is “inactive”.

As to `C1CCC2OC2C1` (stereo not given), the Potency result was “inactive”. Next, `CC(=O)c1ccccc1[N+](=O)[O-]`: “inactive”; `CC#N`: “inactive”. Next, `CC(C)N=C=NC(C)C`: “inactive”. As to `C=CC(=O)OCCCC`, the Potency entry was “inactive”. Under `C[C@@H]1O[C@@H](O[C@@H]2[C@@H](O)[C@H](OCCc3ccc(O)c(O)c3)O[C@H](CO[C@@H]3O[C@H](CO)[C@@H](O)[C@H](O)[C@H]3O)[C@H]2OC(=O)/C=C/c2ccc(O)c(O)c2)[C@H](O)[C@H](O)[C@H]1O` stands “inactive”. Next, `Clc1cc(Cl)cc(Cl)c1`: “inactive”; `OC(CCl)CCl`: “inactive”. Under `O=P(O)(OCc1ccccc1)OCc1ccccc1` stands “inactive”; under `CCCCC(C=O)CC` (stereo not given), “inactive”; under `CC(C)(O)CCC(C)(C)O`, “inactive”. With `O=Nc1ccc(NO)cc1`, the Potency was 39.8 µM (active). Under `Clc1ccc(Cl)c(Cl)c1Cl` stands “inactive”.

Turning to `C=CCn1c(=O)n(CC=C)c(=O)n(CC=C)c1=O`, the Potency entry was “inactive”.
